Source: PubChem BioAssay AID504710 (Sanford-Burnham Center for Chemical Genomics, 2011)
A number with no mark means an inactive call. Calls of active or inactive are those of the source.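 How the source made its calls: active means inhibition reaching about 16% in any single replicate (limit read from the data); inactive means the rest.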

Biological target: Hexokinase HKDC1 (Homo sapiens) (UniProt Q2TB90)
Test: compounds lowering human HKDC1 activity – biochemical, single concentration, confirmation (AID 504710)
Conditions: recombinant HKDC1, G6PDH/diaphorase/resazurin fluorescence; at 20 µM; active compounds read high

Hexokinase HKDC1 (Homo sapiens), sequence (Q2TB90 whole entry, looked up): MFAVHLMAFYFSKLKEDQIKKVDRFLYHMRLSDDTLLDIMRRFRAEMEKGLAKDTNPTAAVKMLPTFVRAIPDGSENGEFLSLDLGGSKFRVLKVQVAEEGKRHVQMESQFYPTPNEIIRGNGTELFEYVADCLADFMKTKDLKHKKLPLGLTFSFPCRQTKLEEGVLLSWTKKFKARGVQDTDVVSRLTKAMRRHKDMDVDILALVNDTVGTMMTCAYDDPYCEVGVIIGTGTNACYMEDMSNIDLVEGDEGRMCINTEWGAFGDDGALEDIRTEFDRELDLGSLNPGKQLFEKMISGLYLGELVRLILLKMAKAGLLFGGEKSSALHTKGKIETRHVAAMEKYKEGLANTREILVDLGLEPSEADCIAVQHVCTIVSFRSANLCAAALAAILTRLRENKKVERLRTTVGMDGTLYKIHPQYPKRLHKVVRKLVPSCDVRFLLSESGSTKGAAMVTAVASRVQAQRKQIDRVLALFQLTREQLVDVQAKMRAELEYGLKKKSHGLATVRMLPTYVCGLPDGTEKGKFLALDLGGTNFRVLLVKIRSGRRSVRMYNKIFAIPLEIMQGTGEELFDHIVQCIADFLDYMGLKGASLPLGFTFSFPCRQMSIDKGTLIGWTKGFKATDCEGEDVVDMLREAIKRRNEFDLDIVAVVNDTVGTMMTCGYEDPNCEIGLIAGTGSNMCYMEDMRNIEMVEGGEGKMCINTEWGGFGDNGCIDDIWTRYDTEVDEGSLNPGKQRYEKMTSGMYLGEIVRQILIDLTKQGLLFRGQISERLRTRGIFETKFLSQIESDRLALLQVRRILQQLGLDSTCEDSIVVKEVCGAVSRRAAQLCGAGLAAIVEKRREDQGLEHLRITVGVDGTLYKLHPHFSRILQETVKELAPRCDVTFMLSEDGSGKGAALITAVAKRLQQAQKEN

Structure (SMILES)	inhibition
CC(=O)/C(=N\Nc1ccc(Cl)cc1Cl)Sc1cccc2cccnc12	-44.8%
COC(=O)c1cc(C)nc2c1C(=O)C(=O)C=C2N1CCOCC1	65.8% (active)
CN(C)Cc1cc(O)c(CN(C)C)cc1O	70.3% (active)
CC(=O)n1cc(N(C(=O)CCl)c2ccc([N+](=O)[O-])cc2)c2ccccc21	40.9% (active)
Cc1nc2c(O)c3c(c(O)c2nc1C)C1C=CC3CC1	89.5% (active)
O=C(NNC(=S)Nc1ccc(Cl)c(Cl)c1)c1ccccn1	-74.1%
NS(=O)(=O)c1ccc(N=Nc2c(=O)[nH]n3c(=O)c4c([nH]c23)CCCC4)cc1	72.5% (active)
Cc1ccc(S(=O)(=O)/N=C2\C=C(Nc3cccc(C(=O)O)c3)C(=O)c3ccccc32)cc1	79.9% (active)
O=C(CNC(=O)/C=C/c1ccco1)N=Nc1c(O)[nH]c2ccccc12	39% (active)
S=C(NN=C(c1ccccc1)c1ccccn1)N(Cc1ccccn1)Cc1ccccn1	-59.4%
Cc1ccc(N=c2ssnc2Cl)cc1	-43.7%
CCN(CC)Cc1cc(O)c(CN(CC)CC)cc1O	41.2% (active)
O=C(O)c1ccc(N=Cc2c(O)ccc3ccccc23)cc1	43% (active)
CC(NC(=O)c1sc2cc([N+](=O)[O-])ccc2c1Cl)C(C)(C)C (configuration not stated)	-39.3%
Cc1nc(COC(=O)c2cc(O)c3ccccc3c2O)cs1	39.5% (active)
CC(=O)NC1C(=O)N(CCN2CCOCC2)c2ccc(Cl)cc21 (configuration not stated)	60.6% (active)
Cc1nc2c3cc(F)ccc3n(Cc3ccccc3)c2s1	-61.3%
